The panel holds about 83,000 compounds, 20% with a hit somewhere; the sample as a whole holds those more often.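 Activity criterion: percent growth below 10, measured after cells in 96-well plates were exposed to a single compound concentration for 48 hours.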 Activity calls are given as the source filed them.
These compounds were tested on ACHN renal (assay: NCI-60 one-dose screen, 48 h (100 = growth as untreated, 0 = no growth, -100 = all killed)). Details: 10 µM unless noted.

Structure (SMILES)	growth
CCCCCCCCN(CCCCCCCC)C(=O)CCl	100% (inactive)
O=C(Nc1ccc(-n2ccc3c(NC(=O)c4ccccc4)nccc32)cc1)c1ccc(N2CCOCC2)c(C(F)(F)F)c1	32.5% (inactive)
O=C1/C(=C/c2ccccc2)SC(=Nc2ccccc2)N1Nc1ccccc1	10% (inactive)
C[N+](C)(C)CC(=O)N/N=C\c1ccco1	107% (inactive)
CC(C)CCSc1nc(-c2ccc(F)cc2)c(C#N)c(N2CCN(C)CC2)n1	76.5% (inactive)
CC(=O)Oc1c(Cl)c(Cl)c(Cl)c(Cl)c1Cl	95.8% (inactive)
CN(C)c1nc(-c2cccs2)n2nc(-c3ccc(Cl)cc3)cc2n1	-21.1% (active)
COc1nccc2c(Sc3ccccc3)nc(N)nc12	108% (inactive)
c1cn2cc(-c3ccc4ncn(C5CCCCC5)c4c3)nc(-c3ccc4c(c3)ncn4C3CCCCC3)c2n1	-58.8% (active)
CCc1onc(-c2ccc(OC)cc2)c1-c1ccccc1OCCN(CC)CC	92.9% (inactive)
CCN(CCC#N)c1ccccc1	112% (inactive)
S=C(S)Oc1cccc2cccnc12	96.2% (inactive)
COc1ccccc1CNCCCN1C(=O)c2ccc3c4c(ccc(c24)C1=O)C(=O)N(CCCNCCCN)C3=O	9.16% (active)
CC(C)c1ccc(-c2cnc3nonc3n2)cc1	51.3% (inactive)
CN1CCCN(CCNc2nccc(-c3c(-c4cccc(O)c4)nc4sccn34)n2)S1(=O)=O	22.9% (inactive)
COc1ccccc1CNCCCN1C(=O)c2ccc3c4c(ccc(c24)C1=O)C(=O)N(CCCCNCCCN)C3=O	28.1% (inactive)

Reference: PubChem BioAssay (NCI)
